# From the supplement of paper PMC7057948, “A genome-wide approach for identification and characterisation of metabolite-inducible systems” (Nature Communications, 2020)
# System: HpdA/P_H16_RS24175 L-tyrosine biosensor (pEH158)
# Assay: relative induction of RFP reporter vs primary effector (background-corrected); higher = stronger activation of the biosensor
# Details: inducer concentration 5 mM; 6 h; Cupriavidus necator H16; minimal medium + 0.4% gluconate
# Procedure: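 C. necator H16 strains, each carrying one of 21 transcription factor/inducible promoter–mRFP biosensor plasmids, were grown in minimal medium in 96-well plates (robotic platform). Each was exposed to 46 structurally or metabolically related compounds at 5 mM at 30 °C. OD-normalised RFP fluorescence was read 6 h later and expressed as relative induction (%) = 100 × (FL compound − FL uninduced)/(FL primary inducer − FL uninduced); mean of n=4.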
# 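Also: RFP excited at 585 nm with emission read at 620 nm, culture medium blanks subtracted from fluorescence and absorbance prior to normalisation.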
row,Compound,relative induction of RFP reporter [%]
1,"NC(C(=O)O)c1ccccc1 (racemic) [D,L-2-phenylglycine]",0.0147
2,NC(=O)CC[C@H](N)C(=O)O [L-glutamine],-0.216
3,"O=C(O)/C=C\C=C/C(=O)O [cis,cis-muconate]",0.00769
4,O=C(O)CNC(=O)c1ccccc1 [N-benzoylglycine],-0.186
5,O=C(O)CCC(=O)O [succinate],-0.126
6,O=c1[nH]cnc2nc[nH]c12 [hypoxanthine],-0.0963
7,O=c1cc[nH]c(=O)[nH]1 [uracil],-0.0253
8,C[C@H](O)C(=O)O [L-lactate],-0.188
9,O=C(O)CC(=O)C(=O)O [oxaloacetate],-0.115
10,O=C(O)C(O)C(=O)O [tartronic acid],-0.0907
11,O=C(O)C[C@H](O)C(=O)O [L-malate],-0.0258
12,CC(=O)CCC(=O)O [levulinic acid],-0.244
13,O=CC(=O)O [glyoxylate],-0.0503
14,O=C(O)c1cc(=O)c2ccccc2[nH]1 [kynurenate],-0.151
15,O=C(O)C(O)c1ccccc1 (stereo not given) [mandelic acid],0.0552
16,CCCC(=O)O [butyric acid],-0.166
17,C[C@@H](O)C(=O)O [D-lactate],-0.202
18,O=C(O)C1=CCCCC1 [cyclohexene-1-carboxylate],0.0248
19,O=C(O)[C@@H](O)[C@@H](O)[C@H](O)[C@@H](O)C(=O)O [glucarate],-0.0077
20,NCC(=O)O [glycine],-0.0404

row,Compound,relative induction of RFP reporter [%]
1,O=C(O)/C=C/C(=O)O [fumarate],-0.0945
2,NCCc1ccc(O)c(O)c1 [dopamine],-0.023
3,O=C(O)C1CCCC1 [cyclopentane-1-carboxylate],0.108
4,O=C(O)c1ccc(O)cc1 [4-hydroxybenzoate],-0.0931
5,Cn1cnc2c1c(=O)[nH]c(=O)n2C [theobromine],0.0337
6,Oc1ccccc1O [catechol],0.0942
7,Cn1c(=O)c2c(ncn2C)n(C)c1=O [caffeine],0.103
8,O=S(=O)(O)CCO [isethionate],-0.112
9,CCC(=O)O [propanoate],-0.0944
10,C[C@H](N)C(=O)O [L-alanine],-0.194
11,Oc1ccccc1 [phenol],-0.0814
12,"O=C(O)c1c(O)cccc1O [2,6-dihydroxybenzoate]",0.0687
13,NCCS(=O)(=O)O [taurine],-0.19
14,O=C(O)c1cccnc1 [nicotinate],-0.141
15,OC[C@@H](O)[C@@H](O)[C@H](O)[C@H](O)CO [D-mannitol],-0.117
16,N[C@@H](CC(=O)O)C(=O)O [L-aspartate],-0.107
17,O=C(O)C1=C[C@@H](O)[C@@H](O)[C@H](O)C1 [shikimate],0.167
18,Oc1ccc(O)cc1 [hydroquinone],0.0801
19,Oc1cccc(O)c1 [resorcinol],-0.0108
20,O=C(O)CC(CC(=O)O)C(=O)O [tricarballylate],-0.173
